Rows were chosen to be rich in hits. Some 11% of all compounds tested hit in one or more screens of this group.
G9a block – inhibitors of human histone lysine methyltransferase G9a. hit rate 8.8% among 350,000. Potency, µM (series often up to 102 µM), inactives show top-dose activity, negative = inhibition, usual class: inhibitors. Q96KQ7. G9a H3K9 monomethylation, AlphaScreen, 2 h; also: % is scaled to controls: 0 for no effect and ±100 for the full control effect; nearly all actives have a fitted effect of over 75% in size
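Methyltransferase reactions run at room temperature for 2 h (20 nM enzyme, 500 nM biotin-H3K9 peptide, 20 uM SAM) after a 15 min compound preincubation; product detected by AlphaScreen beads and anti-H3K9me1 antibody.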
PLK1 PBD block – blocks phosphopeptide binding to human PLK1 polo-box domain; Potency, µM, without a hit: max response, negative = inhibition, most hits filed as inhibitors; P53350; Plk1 PBD binding of FITC phosphopeptide, fluorescence polarization; hit rate 2.8% among 360,000; also: series mostly up to about 57 µM; % is scaled to controls: 0 for no effect and ±100 for the full control effect; nearly all actives have a fitted effect of over 65% in size
HP1b chromo inh – blocks HP1-beta chromodomain binding to methylated histone tails; AlphaScreen HP1-beta / biotin-H3K9me3 peptide binding; hit rate 0.56% among 390,000; AID 540317; P83916; Potency, µM (highest dose often 114 µM), for inactives: at the highest dose activity change, negative = inhibition, hits mostly inhibitors; also: nearly all actives have a fitted effect of over 70% in size
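AlphaScreen: HP1-beta (50 nM) preformed 30 min with biotin-H3(1-18)K9me3 peptide (50 nM) in PBS pH 7.4, 0.01% Tween-20. Compound added for 30 min at RT, then streptavidin donor/nickel chelate acceptor beads (10 ug/mL) for 30 min.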
VDR inh – blocks the human vitamin D receptor; Potency, µM, for inactives: max response, negative = inhibition, actives largely listed as inhibitors; VDR-SRC2-3 peptide fluorescence polarization, 2 h; hit rate 0.93% among 400,000; P11473; also: % is scaled to controls: 0 for no effect and ±100 for the full control effect
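Inhibition of the VDR/SRC2-3 peptide interaction is quantified by fluorescence polarization. Compounds (23 nl, pintool) incubate with the reagents for 2 hours at ambient room temperature.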
JMJD2A Tudor inh – blocks the human JMJD2A Tudor domain; AlphaScreen JMJD2A-Tudor / H3K4me3 peptide binding; hit rate 4.4% among 390,000; AID 504339; Potency, µM (series often up to 114 µM), without a hit: at the top dose activity change, negative = inhibition, most hits filed as inhibitors; also: % is scaled to controls: 0 for no effect and ±100 for the full control effect; nearly all actives have a fitted effect of over 50% in size
BAZ2B block – blocks human BAZ2B. Q9UIF8. hit rate 4.4% among 360,000. AlphaScreen BAZ2B-H3K14Ac peptide displacement. Potency, µM (highest dose often 114 µM), without a hit: at the highest dose activity change, negative = inhibition, hits mostly inhibitors; also: % is scaled to controls: 0 for no effect and ±100 for the full control effect; nearly all actives have a fitted effect of over 60% in size
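Protein-peptide AlphaScreen: BAZ2B 50 nM, b-H3K14Ac 50 nM, 1x PBS pH 7.4 + 0.01% Tween-20. Preincubation 30 min RT; cpd 30 min RT (top 110 uM); beads 20 min RT, light-protected.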
An asterisk follows results filed as active; u = inconclusive; x = no result shown; [ ] = another dose, or the depositor's remark. Calls follow the shape of the dose curve; as a rule, active = well fitted curve in the direction sought with a large enough effect; inconclusive = small, poorly fitted or top-dose-only effect, or another doubt; inactive = no such curve, though single readings can be large; an effect the other way counts as inactive or inconclusive. Potency is read from the fitted curve at half-maximal effect.

SMILES	G9a block	PLK1 PBD block	HP1b chromo inh	VDR inh	JMJD2A Tudor inh	BAZ2B block
C=CCNCCOCCOc1ccc(Cl)cc1C(C)(C)C	8.91µM*	2.0%	-44.9%	-10.2%	2µM*	50.1µM*
O=C(CCn1nc(-c2ccccc2)ccc1=O)NCCCN1CCCCCC1	x	-1.8%	15.0%	-10.9%	u	79.4µM*
O=C1CC(=O)NC(SCC(=O)Nc2ccccc2[N+](=O)[O-])=N1	25.1µM*	u	u	-10.5%	35.5µM*	39.8µM*
CCN(CC)c1nc(C)c2c(c1C#N)CC(C)(C)OC2	2.7%[59 µM]	-10.3%	80.3%	14.6%	21.7%	24.4%
O=C(c1cccc(NS(=O)(=O)c2ccc(F)c(F)c2)c1)N1CCCCC1	u	-1.8%	33.3%	u	3.4%	-3.5%
CCN1CCn2c3c(c4cc(Cl)ccc42)CCCC31 (stereo not drawn)	u	-17.0%	4.3%	u	-26.0%[11.4 µM]	35.5µM*
COc1ccc(OC)c(NC(=O)CSc2sc3c(O)cc(=O)[nH]c3c2C#N)c1	u	u	u	u	15.8µM*	u
CCCc1cc(C(=O)NNC(=S)Nc2cccc(C)c2)cs1	8.91µM*	-16.5%	u	-20.0%	-24.6%	-23.7%
O=[N+]([O-])c1cccc(-c2nc3ccc([N+](=O)[O-])cc3[nH]2)c1	79.4µM*	9.47µM*	-2.5%	31.6µM*	20µM*	6.8%
Cc1ccccc1OC[C@H](O)CO	21.7%[21.5 µM]	x	x	-1.9%	x	x
COc1ccc(C(=O)N2CCN(Cc3ccc(OC)c(OC)c3)CC2)cc1	u	7.4%	u	-3.8%	3.16µM*	u
COc1cccc(C(CNC(=O)C(c2ccccc2)c2ccccc2)N(C)C)c1 (stereo not drawn)	-7.8%	-10.3%	-6.2%	5.8%	-16.2%	1.2%
CCOC(=O)C1(C)C(=O)CC2c3nc4ccccc4cc3CN2C1=O (stereo not drawn)	x	-19.9%	x	x	x	x
O=c1[nH][nH]cc1C=Nc1ccc(Cl)cc1	-33.3%	-1.5%	30.9%	12.1%	-20.3%	-26.1%
OCCNCCCOc1cc(Cl)ccc1Cl	-20.4%	-0.9%	35.7%	2.6%	-19.1%	-2.3%
Cc1ccc(-c2onc(C)c2C)cc1S(=O)(=O)NCc1ccc(N(C)C)cc1	11.2µM*	x	u	11.8%	39.8µM*	35.5µM*
C=CCNC(=O)C1CC1(c1cccc(C)c1)c1cccc(C)c1 (stereo not drawn)	x	-5.3%	19.5%	11.1%	-3.6%	x
c1ccc(-n2nc3c(ccc4cnnc43)[nH]2)cc1	17.8µM*	-29.9%	-6.5%	-9.4%	16.4%[11.4 µM]	50.1µM*
Cc1ccc(C)c(CN2CCCN(Cc3ccccc3C)S2(=O)=O)c1	45.1%[59 µM]	x	113.3%	-0.2%	56.9%	53.0%
O=C(NCC1CCCO1)c1ccc2c(c1)N(Cc1ccccc1)C(=O)CS2=O (stereo not drawn)	-4.7%[59 µM]	7.52µM*	-14.0%	u	u	3.8%
Cc1cc(C)nc(-n2nc(C)c3c2N(Cc2ccccc2)C(=O)CC3c2ccc(Cl)cc2)n1 (stereo not drawn)	-25.5%[59 µM]	x	39.5%	-3.0%	-19.5%	-38.3%
COc1cccc(NC(=O)CN(C)C(=O)c2ccc3[nH]c4c(c3c2)CC(C)CC4)c1 (stereo not drawn)	35.5µM*	8.4%	8.1%	-4.8%	u	39.8µM*
Cc1cc(C)c(C)c(S(=O)(=O)N2CCC(C(=O)OCC(=O)N3c4ccccc4NC(=O)C3(C)C)CC2)c1C	13.9%[12.7 µM]	-2.6%	-10.4%	4.0%	u	50.1µM*
CCOC(=O)[C@]12CCC=C1N(Cc1ccco1)C(=O)[C@H](CC(=O)NCCCCc1ccccc1)C2	x	-14.9%	x	x	x	x
O=S(=O)(NCC1CCCO1)c1cnc(Cl)c(Br)c1 (stereo not drawn)	-2.8%[59 µM]	-2.4%	22.2%	3.4%	-10.1%	6.8%
SMILES	G9a block	PLK1 PBD block	HP1b chromo inh	VDR inh	JMJD2A Tudor inh	BAZ2B block
Cc1cc(C(=O)N/N=C/C(Cl)=C/c2ccccc2)c(C)o1	13.7%[59 µM]	0.0%	8.9%	-11.7%	-29.0%	-25.4%
COc1ccc(N2C(=O)c3cc4ccccc4cc3C2=O)cc1	6.9%	26.7µM*	17.3%	u	-21.1%	-1.4%
COc1ccccc1CCNc1ncnc2nc[nH]c12	x	x	26.4%	-8.5%	2.8%	x
COc1ccccc1CNC(=O)C1CCN(S(=O)(=O)c2ccc3c(ccn3C)c2)CC1	-0.5%[59 µM]	x	23.2%[57 µM]	23.2%	-4.8%	-1.8%
CCOC(=O)c1[nH]c(Cc2[nH]c(C(=O)OCC)c(C)c2CCC(=O)OC)c(CCC(=O)OC)c1C	39.8µM*	-6.4%	-26.0%	-3.8%	39.8µM*	u
O=C(CSc1nc2c([nH]c3ccccc32)c(=O)n1-c1cccc(C(F)(F)F)c1)N1CCc2ccccc21	6.7%[59 µM]	x	15.6%[57 µM]	4.6%	-5.5%	8.5%
COc1ccc(NC(=O)CC2C(=O)N(c3ccc(C)cc3)C(=O)N2Cc2ccc(C)cc2)cc1 (stereo not drawn)	-6.8%[59 µM]	x	28.4%	u	-10.3%	-1.2%
CCc1ccc(-c2nc(CN3CCC(C(=O)NCCN(CC)c4ccccc4)CC3)c(C)o2)cc1	u	7.4%	u	-4.8%	50.1µM*	u
CCOc1cc(N2CCOCC2)c(OCC)cc1NC(=O)C(C)(C)C	-6.7%	5.4%	45.3%	23.4%	-11.6%	x
CC(=O)Oc1ccc2c3c(c(=O)oc2c1)CCCC3	6.5%[0.501 µM]	-3.7%	29.4%	-16.1%	3.4%	-2.5%
COc1ccccc1N=C1NC(=O)/C(=C/c2ccc(N(C)C)cc2)S1	x	20.0%	-21.4%	-14.0%	u	44.7µM*
O=C(CNC(=O)c1ccccc1Cl)OC(C(=O)Nc1cc(C(F)(F)F)ccc1Cl)c1ccccc1 (stereo not drawn)	x	x	x	x	-21.2%	x
COc1ccc(Cl)cc1NS(=O)(=O)c1ccc2[nH]c3c(c2c1)CCCC3	u	x	0.1%	10.6%	u	-37.4%
CCCCn1c(SCc2ccc(Cl)cc2)nc2c1c(=O)[nH]c(=O)n2C	u	21.2µM*	-16.2%	89.1µM*	u	14.3%
CCOC(=O)c1sc(NC(=O)C(C)Sc2nc(N)cc(=O)[nH]2)nc1C (stereo not drawn)	-20.3%	-5.7%	15.7%	6.6%	-16.5%	-15.6%
O=C(NCCC(F)(F)F)C1Cc2c(-c3ccc(Cl)cc3)ccnc2O1 (stereo not drawn)	x	0.9%	x	x	x	x
COc1ccc2c(c1)CC/C(=C\C=C\c1ccccc1OC)C2=O	7.94µM*	-28.5%	16.2%	5.5%	-14.9%	8.2%
COc1ccc(C)cc1NC(=O)CN1C(=O)COc2ccc(S(=O)(=O)N3CCCCC3)cc21	15.9%[59 µM]	3.1%	32.1%	12.3%	-6.8%	-24.4%
CCN1/C(=C\c2ccc3cc(C)ccc3[n+]2CC)Sc2cc(C)c(C)cc21	20µM*	0.2%	u	-0.8%	u	x
O=C(O)c1ccc(-c2ccc(-c3ccccc3)cc2)s1	u	x	x	x	x	50.1µM*

Source: PubChem BioAssay
